Cycloheximide cs: affects cycloheximide protein synthesis inhibition readout, counter-screen | cell reporter, cycloheximide protein synthesis inhibition counterscreen | max response, % | 300,000 compounds, 12% hits | AID 2314; in the data active = max response mostly above about 13%, no sharp cut-off; inactive = mostly below about 14%; also: read at 38.3 µM for the half of the compounds with a filed dose; 0% is about no effect
Pf growth 48h: inhibits P. falciparum growth in the first generation, 48 h; P. falciparum luciferase growth in erythrocytes, 48 h; 310,000 compounds, 5.9% hits; Potency, µM (highest dose often 28.7 µM), inactives show top-dose activity change, negative = inhibition, actives largely listed as inhibitors; AID 504832; also: potency is read from the fitted curve at half-maximal effect; % is scaled to controls: 0 for no effect and ±100 for the full control effect
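Luciferase-expressing parasites in RBCs, 2% Hct / 0.1% parasitemia final; RPMI 1640 + 0.5% Albumax; 37 C, 5% CO2, one generation; luminescence read-out, lower signal = inhibition.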
Pf growth 96h: P. falciparum growth inhibition at 96 hours | AID 504834 | Potency, µM (series often up to 28.7 µM), for inactives: top-dose activity change, negative = inhibition, actives largely listed as inhibitors | 320,000 compounds, 6.9% hits | P. falciparum luciferase reporter growth, 96 h; also: potency is read from the fitted curve at half-maximal effect; % is scaled to controls: 0 for no effect and ±100 for the full control effect
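Erythrocytes infected with luciferase-expressing P. falciparum were dispensed at 2% hematocrit and 0.05% parasitemia (final), then incubated with compounds 96 hours at 37 C in 5% CO2. Luminescence after detection reagent addition reported growth.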
Shiga inhibitor: blocks Shiga toxin action in Vero cells | Vero cells, Shiga toxin protein synthesis inhibition reporter | 290,000 compounds, 9.2% hits | inhibition, % at 38.7 µM | AID 2315; in the data active = inhibition mostly above about 28%, no sharp cut-off; inactive = mostly below about 43%; also: 0% is about no effect
HCV inh: blocks hepatitis C virus; 340,000 compounds, 3.4% hits; Huh7.5.1 HCVcc-Cre infection, luciferase reporter, 44 h; Potency, µM (doses to about 41.8 µM), without a hit: at the top dose activity change, negative = inhibition, hits mostly inhibitors; AID 651820; also: potency is read from the fitted curve at half-maximal effect; % is scaled to controls: 0 for no effect and ±100 for the full control effect
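1,000 cells/well; 4 h culture; + compound; + HCVcc-Cre (~0.5 moi); 44 h; luciferase substrate, RT 15 min; read 15 sec.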
AMA1-RON2 inh: inhibitors of Plasmodium falciparum AMA1-RON2 interaction; AlphaScreen AMA1-biotinylated RON2 peptide binding; AID 720542; Potency, µM (highest dose often 58.2 µM), without a hit: top-dose activity change, negative = inhibition, actives largely listed as inhibitors; 360,000 compounds, 0.2% hits;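 also: potency is read from the fitted curve at half-maximal effect; 0% = vehicle wells and -100% = peptide control; nearly all actives have a fitted effect of over 45% in size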
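AMA1 (3D7) with his tag at 25 nM final met compounds first, then biotinylated RON2 peptide at 25 nM; detection used donor plus acceptor beads, 10 µg/mL apiece, read by AlphaScreen after 30 min at room temperature.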
* hit, by the source's call; [ ] = remark or other dose. An excerpt weighted towards active compounds, which were near 21% of everything screened. Unless noted, calls follow the shape of the dose curve; as a rule, active = well fitted curve in the direction sought with a large enough effect; inconclusive = small, poorly fitted or top-dose-only effect, or another doubt; inactive = no such curve, though single readings can be large; an effect the other way counts as inactive or inconclusive.

What do the screens show for `COc1ccc(C2=NN(C(=O)c3ccccc3)C(c3ccc(OC)c(OC)c3)C2)c(O)c1` (stereo not drawn)?
Cycloheximide cs: -4; Pf growth 48h: 10µM*; Pf growth 96h: 10µM*; Shiga inhibitor: -4; HCV inh: -27%; AMA1-RON2 inh: -4%

What do the screens show for `O=C(Nc1ccc(NC(=S)NC(=O)c2ccco2)cc1)c1ccccc1`?
Cycloheximide cs: 1; Pf growth 48h: inconclusive; Pf growth 96h: -22%; Shiga inhibitor: 25; HCV inh: inconclusive; AMA1-RON2 inh: 7%

How did COc1cc(NC(=O)CSc2ccc3c(c2)OCCO3)cc(OC)c1OC do in these assays?
Cycloheximide cs: 8; Pf growth 48h: -6%; Pf growth 96h: 24%; Shiga inhibitor: -22; HCV inh: inconclusive; AMA1-RON2 inh: -5%

What do the screens show for `O=C(N1CCCC1)C(F)(F)Oc1ccc(F)cc1`?
Cycloheximide cs: 14; Pf growth 48h: 8%; Pf growth 96h: -4%; Shiga inhibitor: 32*; HCV inh: 0%; AMA1-RON2 inh: 14%

How did COc1cccc(Cn2cnc3c(NS(=O)(=O)c4cccc(Cl)c4Cl)c(C)c(C)cc32)c1 do in these assays?
Cycloheximide cs: -1; Pf growth 48h: inconclusive; Pf growth 96h: inconclusive; Shiga inhibitor: 12; HCV inh: 13µM*; AMA1-RON2 inh: -15%

Results for CC(C)c1nc2cc(C(=O)N3CCN(c4cnccn4)CC3)ccc2o1 ?
Cycloheximide cs: 27*; Pf growth 48h: 6%; Pf growth 96h: 12µM*; Shiga inhibitor: 51; HCV inh: -8%; AMA1-RON2 inh: -5%

Results for CCCCOC(=O)Cn1c(=O)c2c(nc(Br)n2Cc2ccccc2)n(C)c1=O ?
Cycloheximide cs: -1; Pf growth 48h: 9.3µM*; Pf growth 96h: inconclusive; Shiga inhibitor: -9; HCV inh: inconclusive; AMA1-RON2 inh: -12%

Results for COc1cccc(NC(=O)N2CCc3nc(Nc4ccc(C(C)C)cc4)ncc3C2)c1 ?
AMA1-RON2 inh: -12%

What do the screens show for `O=C(NCCCn1ccnc1)Nc1ccc2c(c1)OCO2`?
Cycloheximide cs: 39*; Pf growth 48h: 58%; Pf growth 96h: 48%; Shiga inhibitor: 76*; HCV inh: inconclusive; AMA1-RON2 inh: 0%

How did CC1(C#N)c2ccccc2C(Br)=CN1C(=O)c1ccccc1 (stereo not drawn) do in these assays?
Pf growth 48h: 10µM*; Pf growth 96h: inconclusive; HCV inh: 6%; AMA1-RON2 inh: 5%

Results for C=CCn1c(SC2CCOC2=O)nc2sc(C)c(C)c2c1=O (stereo not drawn) ?
Cycloheximide cs: -3; Pf growth 48h: 12%; Pf growth 96h: 13µM*; Shiga inhibitor: 0; HCV inh: 21%; AMA1-RON2 inh: -6%

What do the screens show for `O=C(Cn1cc([N+](=O)[O-])nc1[N+](=O)[O-])N1CCN(c2ccccc2)CC1`?
Cycloheximide cs: 8; Pf growth 48h: 0.74µM*; Pf growth 96h: 20%; Shiga inhibitor: -6; HCV inh: -20%; AMA1-RON2 inh: -27%

How did O=C1Nc2ccccc2C(=O)N(Cc2ccccc2)C1C(=O)NC1CC1 (stereo not drawn) do in these assays?
AMA1-RON2 inh: 3%

What do the screens show for `CC(C)OCCCNC(=O)CNC(=O)c1ccc(Cl)c(Cl)c1`?
Cycloheximide cs: -2; Pf growth 48h: 7%; Pf growth 96h: 16%; Shiga inhibitor: 19; HCV inh: -5%; AMA1-RON2 inh: 12%

How did CCC1CCCCN1C(=O)COC(=O)c1cc2ccccc2cc1O (stereo not drawn) do in these assays?
Cycloheximide cs: 50*; Pf growth 96h: -8%; Shiga inhibitor: 80*; HCV inh: -11%; AMA1-RON2 inh: 6%

How did COc1ccc(/C=C/C(=O)C(C(N)=O)=C2SCCS2)cc1 do in these assays?
Cycloheximide cs: 31*; Pf growth 48h: -27%; Pf growth 96h: -29%; Shiga inhibitor: 49*; HCV inh: 4%; AMA1-RON2 inh: -7%

What do the screens show for `C=C1CCN(C(C)C(=O)O)S(=O)(=O)c2ccccc21` (stereo not drawn)?
Cycloheximide cs: -8; Pf growth 48h: 16%; Pf growth 96h: -3%; Shiga inhibitor: -10; HCV inh: 1.4µM*; AMA1-RON2 inh: 6%

What do the screens show for `CCCCCCCCCCCCCCCCCCCCCCCCCCCCCC`?
Cycloheximide cs: -3; Shiga inhibitor: -3

How did CO[C@H]1C=CO[C@@]2(C)Oc3c(C)c(O)c4c(O)c(c(C=NN5CCN(C)CC5)c(O)c4c3C2=O)NC(=O)C(C)=CC=C[C@H](C)[C@H](O)[C@@H](C)[C@@H](O)[C@@H](C)[C@H](OC(C)=O)[C@@H]1C do in these assays?
Cycloheximide cs: -2; Pf growth 48h: 1.2µM*; Pf growth 96h: 1.2µM*; Shiga inhibitor: 1; HCV inh: 1%[8.37 µM]; AMA1-RON2 inh: inconclusive

How did Cc1ccc2cc(C#N)c(NCCNC(=O)C3CC3)nc2c1C do in these assays?
Cycloheximide cs: -6; Pf growth 48h: inconclusive; Pf growth 96h: 7%; Shiga inhibitor: -17; HCV inh: 10µM*; AMA1-RON2 inh: 2%

How did O=C(Nc1ccc2c(c1)OCO2)c1csc([C@H]2C[C@H](O)[C@@H](CO)O2)n1 do in these assays?
AMA1-RON2 inh: -5%

Results for Cc1noc(C)c1COc1cccc(C(=O)OC(C)C(=O)Nc2ccc3c(c2)OCO3)c1 (stereo not drawn) ?
Cycloheximide cs: -2; Pf growth 48h: -5%; Shiga inhibitor: -7; HCV inh: -26%; AMA1-RON2 inh: -6%

How did O=C(Nc1sc2c(c1C(=O)NCc1cccnc1)CCCC2)c1ccco1 do in these assays?
Cycloheximide cs: 7; Pf growth 48h: inconclusive; Pf growth 96h: inconclusive; Shiga inhibitor: 14; HCV inh: 7.9µM*; AMA1-RON2 inh: 12%

How did COc1ccc(OC)c(C(=O)CSc2nc3c(c(=O)n(C)c(=O)n3C)n2C(C)C)c1 do in these assays?
Cycloheximide cs: -3; Pf growth 48h: 5%; Pf growth 96h: 15µM*; Shiga inhibitor: -3; HCV inh: 5%; AMA1-RON2 inh: -10%

Results for CCn1c(-c2ccc(N(C)C)cc2)nc2ccccc21 ?
Cycloheximide cs: 23; Pf growth 48h: 64%; Pf growth 96h: inconclusive; Shiga inhibitor: 73; HCV inh: inconclusive; AMA1-RON2 inh: 7%

How did O=C(COc1ccccc1F)Nc1ccc(S(=O)(=O)N2CCCC2)cc1 do in these assays?
Pf growth 48h: inconclusive; Pf growth 96h: inconclusive; HCV inh: -30%; AMA1-RON2 inh: 14%

What do the screens show for `Cc1cc(C(=O)NC2CCCc3c2cnn3-c2cc(F)cc(F)c2)nn1C` (stereo not drawn)?
Cycloheximide cs: 15; Pf growth 48h: 34%; Pf growth 96h: inconclusive; Shiga inhibitor: 25*; HCV inh: -5%; AMA1-RON2 inh: -1%

What do the screens show for `CCc1nc2c(OCCC3CCCCC3)cccn2c1N(C)C(=O)c1ccc(OC)cc1`?
AMA1-RON2 inh: -11%

How did COC(=O)C1C(=O)C=C(Nc2ccc(F)cc2F)CC1c1ccccc1 (stereo not drawn) do in these assays?
Cycloheximide cs: 21*; Pf growth 48h: -4%; Pf growth 96h: 9%; Shiga inhibitor: 55; HCV inh: -13%; AMA1-RON2 inh: 8%

Screening results deposited in PubChem BioAssay by National Center for Advancing Translational Sciences (NCATS).
